Reference: PubChem BioAssay (Tox21)
Records with an inconclusive call do not appear. The source made the active and inactive calls. Unless noted, calls come from the whole dose curve; as a rule, active = well fitted curve in the direction sought with a large enough effect in the repeat runs; inconclusive = weak or mixed curves; inactive = no such curve, though single readings can be large; an effect the other way counts as inactive or inconclusive.

How the values were obtained:
[1] = qHTS RealTime-Glo MT Cell Viability Assay in HEK293 cells - 0 hour (AID 1224880); note: top concentration of the series differs between compounds; nearly all actives have a fitted effect of over 45% in size
In short: (§1)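 Luminescence readout at each listed time point; HEK293, 600 cells/well, RealTime-Glo MT reagent added with cells; compounds pinned (23 nL in DMSO) after 5 h at 37 C; continuous culture at 37 C.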

[2] = A CellTox Green Cytotoxicity Assay to monitor cytotoxicity in HEK293 cells - 32 hour (AID 1224881); note: nearly all actives have a fitted effect of over 40% in size
In short: (§2)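 Read-out: fluorescence of a cell-impermeant cyanine dye staining DNA of dead cells, proportional to cytotoxicity. HEK293, 600 cells/well with reagent, compound (23 nL DMSO) added after 5 h; reads at 0, 8, 16, 24, 32, 40 h.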

[3] = A CellTox Green Cytotoxicity Assay to monitor cytotoxicity in HepG2 cells - 0 hour (AID 1224882); note: nearly all actives have a fitted effect of over 35% in size
In short: (§3)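 HepG2, 600 cells/well premixed w/ CellTox Green; 5 h settle, 37 C/5% CO2; pintool cpd add (DMSO); 37 C, 40 h; fluorescence read at 0, 8, 16, 24, 32, 40 h.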

[4] = A CellTox Green Cytotoxicity Assay to monitor cytotoxicity in HepG2 cells - 32 hour (AID 1224883); note: nearly all actives have a fitted effect of over 50% in size
In short: as §3

[5] = A CellTox Green Cytotoxicity Assay to monitor cytotoxicity in HEK293 cells - 8 hour (AID 1224884); note: nearly all actives have a fitted effect of over 35% in size
In short: as §2

[6] = qHTS RealTime-Glo MT Cell Viability Assay in HepG2 cells - 16 hour (AID 1224885); note: nearly all actives have a fitted effect of over 50% in size
In short: (§4)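 Cell number in HepG2 cultures estimated from NanoLuc luminescence generated by metabolic reduction of a prosubstrate by living cells. The homogeneous, nonlytic format allowed repeated reads at 0, 8, 16, 24, 32 and 40 h of compound exposure.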

[7] = qHTS RealTime-Glo MT Cell Viability Assay in HEK293 cells - 24 hour (AID 1224886); note: top concentration of the series differs between compounds; nearly all actives have a fitted effect of over 50% in size
In short: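 Homogeneous bioluminescent viability format in HEK293 cells (600 cells/well). Following 5 h at 37 C/5% CO2, 23 nL compound was pintooled; the signal was measured repeatedly during 40 h incubation.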

[8] = qHTS RealTime-Glo MT Cell Viability Assay in HEK293 cells - 8 hour (AID 1224887); note: top concentration of the series differs between compounds; nearly all actives have a fitted effect of over 50% in size
In short: as §1

[9] = A CellTox Green Cytotoxicity Assay to monitor cytotoxicity in HEK293 cells - 16 hour (AID 1224888); note: nearly all actives have a fitted effect of over 35% in size
In short: as §2

[10] = qHTS RealTime-Glo MT Cell Viability Assay in HepG2 cells - 0 hour (AID 1224889); note: nearly all actives have a fitted effect of over 50% in size
In short: as §4

[11] = A CellTox Green Cytotoxicity Assay to monitor cytotoxicity in HepG2 cells - 8 hour (AID 1224890); note: nearly all actives have a fitted effect of over 45% in size
In short: as §3

[12] = qHTS assay to identify small molecule antagonists of the estrogen receptor alpha (ER-alpha) signaling pathway using the BG1 cell line in the presence of 0.1 nM 17-beta-estradiol - cell viability counter screen (AID 1259241); note: nearly all actives have a fitted effect of over 40% in size
In short: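 Live-cell protease activity (CellTiter-Fluor fluorescence, 30 min) was read in the same wells after VM7Luc4E2 cells had been exposed to compounds with 0.1 nM 17beta-estradiol for 22 hr at 37C.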

[13] = qHTS assay to identify small molecule antagonists of the androgen receptor (AR) signaling pathway using the MDA cell line in the presence of 0.5 nM R1881 - cell viability counter screen (AID 1259242); note: nearly all actives have a fitted effect of over 45% in size
In short: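 Live-cell protease fluorescence, CellTiter-Fluor, 30 min at 37C. Cells: MDA-kb2, 3,000/well, preincubated 5 hr. Compounds plus 0.5 nM R1881 final, 16 hr, 37C, 0% CO2.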

[14] = target: Estrogen receptor (Homo sapiens) (UniProt P03372); experiment: qHTS assay to identify small molecule antagonists of the estrogen receptor alpha (ER-alpha) signaling pathway using the BG1 cell line in the presence of 0.1 nM 17-beta-estradiol (AID 1259244); note: nearly all actives have a fitted effect of over 50% in size
In short: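 Luminescence after ONE-Glo (30 min, room temperature) measured ERE-luciferase activity in VM7Luc4E2 cells treated 22 h with compound and 0.1 nM final 17beta-estradiol as stimulator.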

[15] = qHTS assay to identify small molecule HDAC inhibitors (AID 1259364);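 note: wild-type HCT-116 cells with endogenous class I/II HDAC activity; top concentration of the series differs between compounds; nearly all actives have a fitted effect of over 45% in size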
In short: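 HCT-116 (wild type), 1,500 cells/well, overnight; compound 2 hr 37C 5% CO2; HDAC-Glo I/II reagent 30 min RT; luminescence readout.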

[16] = qHTS assay to identify small molecule HDAC inhibitors - cell viability counter screen (AID 1259365)
In short: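 HCT-116 (wild type), 1,500 cells/well, overnight 37C/5% CO2; compound in DMSO 2hr; CellTiter-Glo 30min RT; luminescence read.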

[17] = qHTS assay to identify small molecule agonists of the sonic hedgehog signaling (Shh) pathway - cell viability counter screen (AID 1259366); note: nearly all actives have a fitted effect of over 50% in size
In short: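 CellTiter-Fluor fluorescence read-out, 1 hr at 37C, added after 23hr compound exposure. Cells: 3T3 Gli1-Luc, an NIH/3T3 clone with stably integrated Gli1-Luc reporter, plated 4hr before compound.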

[18] = qHTS assay to identify small molecule antagonists of the sonic hedgehog signaling (Shh) pathway - cell viability counter screen (AID 1259367); note: nearly all actives have a fitted effect of over 55% in size
In short: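 Cytotoxicity was assessed in parallel with Shh reporter activity by measuring live-cell protease fluorescence (CellTiter-Fluor) in NIH/3T3 cells stably carrying Gli1-Luc, treated with compound under conditioned medium stimulation for 23 hr plus 1 hr reagent incubation.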

[19] = qHTS assay to identify small molecule phospholipidosis (PLD) inducers (AID 1259344; active = well fitted curve in the direction sought with a large enough effect; an effect the other way counts as inactive or inconclusive)
In short: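 Cells (HepG2, 900 per well) attach for 4 h, receive LipidTOX Red and compound together, incubate 24 h at 37 C, are fixed 30 min with paraformaldehyde/Hoechst, then imaged at one site per well.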

[20] = target: Androgen receptor (Homo sapiens) (UniProt P10275); experiment: qHTS assay to identify small molecule antagonists of the androgen receptor (AR) signaling pathway using the MDA cell line in the presence of 0.5 nM R1881 (AID 1259243); note: nearly all actives have a fitted effect of over 50% in size
In short: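 MDA-kb2, MMTV-luc (AR/GR elements); 3,000 cells/well; cpd + 0.5 nM R1881 final; 16 hr 37C, 0% CO2; ONE-Glo 30 min RT; luminescence.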
% is set by controls: 0 for no effect and ±100 for the full control effect.

Chain of Estrogen receptor (Homo sapiens) (P03372 whole entry, looked up): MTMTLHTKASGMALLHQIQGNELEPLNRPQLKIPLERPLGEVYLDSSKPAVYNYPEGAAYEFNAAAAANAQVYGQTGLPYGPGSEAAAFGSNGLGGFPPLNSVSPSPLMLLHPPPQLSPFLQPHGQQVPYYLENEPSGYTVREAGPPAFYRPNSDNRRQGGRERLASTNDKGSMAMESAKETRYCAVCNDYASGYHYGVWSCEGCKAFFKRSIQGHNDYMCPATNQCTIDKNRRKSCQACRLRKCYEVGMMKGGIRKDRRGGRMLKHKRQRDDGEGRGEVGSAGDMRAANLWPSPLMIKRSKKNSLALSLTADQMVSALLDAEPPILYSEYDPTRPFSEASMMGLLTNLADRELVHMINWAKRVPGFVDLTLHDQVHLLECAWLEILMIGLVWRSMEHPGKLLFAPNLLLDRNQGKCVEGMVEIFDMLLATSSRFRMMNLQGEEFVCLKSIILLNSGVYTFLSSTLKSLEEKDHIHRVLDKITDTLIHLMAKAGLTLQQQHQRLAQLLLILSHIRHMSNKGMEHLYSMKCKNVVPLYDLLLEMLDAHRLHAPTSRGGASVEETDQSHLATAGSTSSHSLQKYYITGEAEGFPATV
Chain of Androgen receptor (Homo sapiens) (P10275 whole entry, looked up): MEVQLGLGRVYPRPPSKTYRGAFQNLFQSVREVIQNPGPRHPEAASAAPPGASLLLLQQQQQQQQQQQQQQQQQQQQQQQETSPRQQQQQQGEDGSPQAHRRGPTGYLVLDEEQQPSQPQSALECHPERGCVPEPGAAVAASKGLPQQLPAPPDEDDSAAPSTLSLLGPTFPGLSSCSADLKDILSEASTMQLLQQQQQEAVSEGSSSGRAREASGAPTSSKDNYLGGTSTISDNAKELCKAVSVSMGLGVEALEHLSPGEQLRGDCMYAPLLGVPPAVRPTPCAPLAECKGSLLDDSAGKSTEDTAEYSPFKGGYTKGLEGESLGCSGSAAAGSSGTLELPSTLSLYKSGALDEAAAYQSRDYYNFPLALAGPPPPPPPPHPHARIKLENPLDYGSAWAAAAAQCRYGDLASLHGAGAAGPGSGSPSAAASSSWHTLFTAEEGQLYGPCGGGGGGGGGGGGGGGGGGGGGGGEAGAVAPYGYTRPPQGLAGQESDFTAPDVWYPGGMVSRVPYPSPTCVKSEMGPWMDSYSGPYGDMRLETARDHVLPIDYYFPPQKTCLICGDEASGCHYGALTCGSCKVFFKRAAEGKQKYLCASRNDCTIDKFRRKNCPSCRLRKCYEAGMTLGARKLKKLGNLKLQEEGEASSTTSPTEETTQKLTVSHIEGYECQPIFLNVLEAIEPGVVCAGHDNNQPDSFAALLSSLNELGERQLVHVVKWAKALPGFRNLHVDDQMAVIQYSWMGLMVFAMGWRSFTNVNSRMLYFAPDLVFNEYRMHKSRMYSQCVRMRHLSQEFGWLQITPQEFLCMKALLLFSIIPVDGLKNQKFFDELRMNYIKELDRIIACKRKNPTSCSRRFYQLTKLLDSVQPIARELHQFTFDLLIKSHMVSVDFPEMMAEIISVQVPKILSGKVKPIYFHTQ

COc1ccc(COC=O)cc1
inactive: outcome [1] | Potency [2] | Potency [3] | Potency [4] | Potency [5] | outcome [6] | Potency [7] | Potency [8] | Potency [9] | Potency [10] | Potency [11] | outcome [12] | outcome [13] | outcome [14] | Potency [15] | outcome [16] | Potency [17] | outcome [18]

C[C@H](O)C(=O)Nc1c(I)c(C(=O)NC(CO)CO)c(I)c(C(=O)NC(CO)CO)c1I
inactive: outcome [1] | Potency [2] | Potency [3] | Potency [4] | Potency [5] | outcome [6] | Potency [7] | Potency [8] | Potency [9] | Potency [10] | Potency [11] | outcome [12] | outcome [13] | outcome [14] | Potency [19] | Potency [15] | outcome [16] | Potency [17] | outcome [18]

CCN1CCCC(OC(=O)C(c2ccccc2)c2ccccc2)C1 (stereo unspecified)
inactive: outcome [1] | Potency [2] | Potency [3] | Potency [4] | Potency [5] | outcome [6] | Potency [7] | Potency [8] | Potency [9] | Potency [10] | Potency [11] | outcome [12] | outcome [13] | outcome [14] | Potency [19] | Potency [15] | outcome [16] | Potency [17] | outcome [18]

O=c1[nH]c2ccccc2c(=O)n1CCCl
inactive: outcome [1] | Potency [2] | Potency [3] | Potency [4] | Potency [5] | outcome [6] | Potency [7] | Potency [8] | Potency [9] | Potency [10] | Potency [11] | outcome [12] | outcome [13] | Potency [20] | Potency [15] | outcome [16] | Potency [17] | outcome [18]

CCCCCCC(CCCCCCCCCCC(=O)OCC(COC(C)=O)OC(C)=O)OC(C)=O (stereo unspecified)
inactive: outcome [1] | Potency [2] | Potency [3] | Potency [4] | Potency [5] | outcome [6] | Potency [7] | Potency [8] | Potency [9] | Potency [10] | Potency [11] | outcome [12] | outcome [13] | outcome [14] | Potency [15] | outcome [16] | Potency [17] | outcome [18]

Nc1nc(F)nc2c1ncn2[C@@H]1O[C@H](CO)[C@@H](O)[C@@H]1O
inactive: outcome [1] | Potency [2] | Potency [3] | Potency [4] | Potency [5] | outcome [6] | Potency [7] | Potency [8] | Potency [9] | Potency [10] | Potency [11] | outcome [12] | outcome [13] | outcome [14] | Potency [19] | Potency [15] | outcome [16] | Potency [17]

Cc1cc(C)cc(OCC2CNC(=O)O2)c1 (stereo unspecified)
inactive: outcome [1] | Potency [2] | Potency [3] | Potency [4] | Potency [5] | outcome [6] | Potency [7] | Potency [8] | Potency [9] | Potency [10] | Potency [11] | outcome [12] | outcome [13] | outcome [14] | Potency [19] | Potency [15] | outcome [16] | Potency [17] | outcome [18]

O=C1OC(=O)c2cc([N+](=O)[O-])ccc21
inactive: outcome [1] | Potency [2] | Potency [3] | Potency [4] | Potency [5] | outcome [6] | Potency [7] | Potency [8] | Potency [9] | Potency [10] | Potency [11] | outcome [12] | outcome [13] | outcome [14] | Potency [15] | outcome [16] | Potency [17] | outcome [18]

CCCc1ccc(N)cc1
inactive: outcome [1] | Potency [2] | Potency [3] | Potency [4] | Potency [5] | outcome [6] | Potency [7] | Potency [8] | Potency [9] | Potency [10] | Potency [11] | outcome [12] | outcome [13] | outcome [14] | Potency [15] | outcome [16] | Potency [17] | outcome [18]

CO[Si](CCCNCCC[Si](OC)(OC)OC)(OC)OC
inactive: outcome [1] | Potency [2] | Potency [3] | Potency [4] | Potency [5] | outcome [6] | Potency [7] | Potency [8] | Potency [9] | Potency [10] | Potency [11] | outcome [12] | outcome [13] | outcome [14] | Potency [15] | outcome [16] | Potency [17] | outcome [18]

CCC(=O)Nc1cccc(N)c1
inactive: outcome [1] | Potency [2] | Potency [3] | Potency [4] | Potency [5] | outcome [6] | Potency [7] | Potency [8] | Potency [9] | Potency [10] | Potency [11] | outcome [12] | outcome [13] | outcome [14] | Potency [15] | outcome [16] | Potency [17]

CCCCCCC(=O)OCC
inactive: outcome [1] | Potency [2] | Potency [3] | Potency [4] | Potency [5] | outcome [6] | Potency [7] | Potency [8] | Potency [9] | Potency [10] | Potency [11] | outcome [12] | outcome [13] | outcome [14] | Potency [15] | outcome [16] | Potency [17] | outcome [18]

O=C1CC2(CCCC2)CC(=O)N1
inactive: outcome [1] | Potency [2] | Potency [3] | Potency [4] | Potency [5] | outcome [6] | Potency [7] | Potency [8] | Potency [9] | Potency [10] | Potency [11] | outcome [12] | outcome [13] | Potency [20] | outcome [14] | Potency [15] | outcome [16] | Potency [17] | outcome [18]

NCC[C@H](O)C(=O)N[C@@H]1C[C@H](N)[C@@H](O[C@H]2O[C@H](CN)[C@@H](O)[C@H](O)[C@H]2O)[C@H](O)[C@H]1O[C@H]1O[C@H](CO)[C@@H](O)[C@H](N)[C@H]1O
inactive: activity change, negative = cytotoxicity [1] 1.06% [at 0.29 µM] | cytotoxicity increase [2] 0.628% [at 0.29 µM] | cytotoxicity [3] -4.16% [at 0.29 µM] | cytotoxicity increase [4] -0.727% [at 0.29 µM] | cytotoxicity increase [5] -8.01% [at 0.29 µM] | activity change, negative = cytotoxic [6] 3.3% [at 0.29 µM] | activity change, negative = cytotoxicity [7] 4.59% [at 0.29 µM] | activity change, negative = cytotoxicity [8] 2.61% [at 0.29 µM] | activity change [9] 0.183% [at 0.29 µM, hits give high values] | activity change, negative = cytotoxicity [10] 7.1% [at 0.29 µM] | cytotoxicity increase [11] -0.472% [at 0.29 µM] | activity change, negative = cytotoxicity [12] 7.28% [at 0.349 µM] | viability change, negative = cytotoxic [13] 0.273% [at 0.349 µM] | activity, negative = inhibition [20] 0.695% [at 0.349 µM] | activity change, negative = inhibition [14] 9.86% [at 0.349 µM] | Potency [19] | activity change, negative = inhibition [15] 5.91% [at 0.349 µM] | activity change, negative = cytotoxicity [16] 1.82% [at 0.349 µM] | viability change, negative = cytotoxic [17] 2.12% [at 0.349 µM] | viability change, negative = cytotoxic [18] 1.11% [at 0.349 µM]

C[N+](C)(C)CC[N+]1(C)Cc2c(Cl)c(Cl)c(Cl)c(Cl)c2C1
inactive: outcome [1] | Potency [2] | Potency [3] | Potency [4] | Potency [5] | outcome [6] | Potency [7] | Potency [8] | Potency [9] | Potency [10] | Potency [11] | outcome [12] | outcome [13] | outcome [14] | Potency [19] | Potency [15] | outcome [16] | Potency [17] | outcome [18]
